Measurements taken from PubChem BioAssay (NCATS).
Records with an inconclusive call do not appear. Where a call stands in place of a potency, no number is given. Calls of active or inactive are those of the source. Calls come from the whole dose curve; as a rule, active = well fitted inhibition curve with a large enough effect; inconclusive = small, poorly fitted or top-dose-only effect; inactive = flat fitted curve, though single readings scatter.

Experiment: P-glycoprotein substrates identified in KB-8-5-11 adenocarcinoma cell line, qHTS therapeutic library screen (AID 1346987); note: nearly all actives have a fitted effect of over 65% in size
Conditions: KB-8-5-11 (P-gp overexpressing) viability, CellTiter-Glo, 72 h; series mostly up to 44.5 µM
In short: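 KB-8-5-11: colchicine-selected sub-line of KB-3-1 over-expressing P-gp; assay medium lacked colchicine. 72 h drug exposure at 37 degree C, CellTiter-Glo.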

| Structure (SMILES) | Potency | outcome | activity change, negative = cytotoxicity |
| --- | --- | --- | --- |
| CC1CCC2C(C(=O)O)=CC3CC(C)(C)CC132 (stereo not given) | inactive | – | – |
| CC[C@H](C)/C=C(C)/C=C/C(=O)Cc1cc(O)c(C)c(O)c1C=O | inactive | – | – |
| COc1cc(C2OCC3C(c4ccc(OC5OC(CO)C(O)C(O)C5O)c(OC)c4)OCC23)ccc1O (stereo not given) | inactive | – | – |
| CC(C)(OC1OC(CO)C(O)C(O)C1O)C1CCC(O)(CO)C2CC(O)C(C)(O)C2C1 (stereo not given) | inactive | – | – |
| CC/C=C\C[C@H]1C(=O)C=C[C@@H]1CCCCCCCC(=O)O | inactive | – | – |
| C[C@H]1[C@H](C)CC[C@]2(C(=O)O[C@@H]3O[C@H](CO)[C@@H](O)[C@H](O)[C@H]3O)CC[C@]3(C(=O)O)C(=CCC4[C@@]5(C)CC[C@H](O[C@@H]6O[C@H](CO)[C@@H](O)[C@H](O)[C@H]6O)C(C)(C)C5CC[C@]43C)[C@H]12 (stereo not given in full) | – | inactive [at 9.29 µM] | – |
| CC(=O)N[C@H]1CCN(c2ccc(C3=NOC(CN[S+](=O)([O-])C(C)C)C3)cc2F)C1 (stereo not given in full) | inactive | – | – |
| C/C=C/C=C/C(CC(=O)O)Nc1ccc(C=O)cc1 (stereo not given) | inactive | – | – |
| CC1CCC2C(C)(C)CC(C)(CO)C2(O)C1C(=O)O (stereo not given) | inactive | – | – |
| C=C(C)[C@@H]1CC[C@](C)(O)[C@@H](OC(=O)c2ccccc2)C1 | inactive | – | – |
| C=C1CC[C@H]2[C@@](C)(CCC(O)[C@@]2(C)CO)[C@@H]1C/C=C(/C(=O)O)C(O)CO (stereo not given in full) | inactive | – | – |
| CC(=O)N[C@H]1[C@H](O[C@H]2CC[C@@]3(C)C(CC[C@]4(C)C3CC=C3C5CC(C)(C)CC[C@]5(C(=O)O)[C@H](O[C@@H]5O[C@H](CO)[C@@H](O)[C@H](O)[C@H]5O)C[C@]34C)C2(C)C)O[C@H](CO[C@@H]2OC[C@H](O)[C@H](O)[C@H]2O[C@@H]2OC[C@@H](O)[C@H](O)[C@H]2O)[C@@H](O)[C@@H]1O (stereo not given in full) | – | inactive [at 9.29 µM] | – |
| CC1(C)CCC[C@@]2(C)[C@H]1[C@H](O)C=C1COC(=O)[C@@]12O | inactive | – | – |
| C[C@@H]1C/C=C/C=C\C=C\C=C\[C@H](O[C@@H]2O[C@H](C)[C@@H](O)[C@H](N)[C@@H]2O)C[C@@H]2O[C@](O)(C[C@@H](O)C[C@H]3O[C@@H]3/C=C/C(=O)O1)C[C@H](O)[C@H]2C(=O)O | inactive | – | – |
| COc1ccc([C@@H]2N[C@H](C(=O)O)Cc3c2[nH]c2ccccc32)cc1CN1CCN(c2ccccc2F)CC1 | inactive | – | – |
| CCOc1c2c(c(OCC)c3ccccc13)C(=O)N(c1ccc(CC(=O)NS(=O)(=O)c3ccccc3)cc1)C2 | inactive | – | – |
| CCCC1=CC2=C(CO1)C(=O)C(C)(OC(=O)c1c(C)cc(OC)cc1O)C(O)C2 (stereo not given) | inactive | – | – |
| COc1ccc2cc(OCC3(C(=O)O)CN(C(=O)c4ccc(F)cc4)C3)ccc2c1 | inactive | – | – |
| CO[C@H]1C=C2C(CC[C@H](O[C@@H]3O[C@H](CO)[C@@H](O)[C@@H](O)[C@H]3O)C2(C)C)[C@]2(C)CC[C@]3(C)C([C@H](C)C(O)C(C=C(C)C)O[C@@H]4O[C@H](CO)[C@@H](O)[C@@H](O)[C@H]4O)CC[C@@]3(C)C12 (stereo not given in full) | – | – | 0.439% [at 9.29 µM] (inactive) |
| CC1(O)CCC2C(C(=O)O)=COC(OC3OC(CO)C(O)C(O)C3OC(=O)/C=C/c3ccc(O)cc3)C21 (stereo not given) | inactive | – | – |
| CC(=O)N1c2ccccc2C2(O)CC3C(=O)NC(CC(C)C)C(=O)N3C12 (stereo not given) | inactive | – | – |
| COc1c(C(CC(C)C)OC(C)=O)ccc(Oc2c(O)cc(C)cc2/C=C/C(C)=O)c1C(=O)O (stereo not given) | inactive | – | – |
| COc1ccc(C(OC2OC(CO)C(O)C(O)C2O)C(C)O)cc1 (stereo not given) | inactive | – | – |
| O=C1CC(c2ccc([N+](=O)[O-])cc2)=NN1c1ccccc1 | inactive | – | – |
| O=C1[C@H](O[C@@H]2O[C@H](CO)[C@@H](O)[C@H](O)[C@H]2O)Oc2ccccc2N1O | inactive | – | – |
| N#Cc1ccnc(N2C(=O)CC[C@H]2C(=O)N(c2cncc(F)c2)[C@H](C(=O)NC2CC(F)(F)C2)c2ccccc2Cl)c1 | inactive | – | – |
| COC(=O)C1=CO[C@@H](O[C@@H]2O[C@H](CO[C@@H]3O[C@H](COC(=O)/C=C/c4ccc(O)cc4)[C@@H](O)[C@H](O)[C@H]3O)[C@@H](O)[C@H](O)[C@H]2O)[C@@H]2C(CO)=CC[C@H]12 | inactive | – | – |
| COc1cc(/C=C/c2cc(O)cc(O[C@@H]3O[C@H](CO)[C@@H](O)[C@H](O)[C@H]3O)c2)ccc1O | inactive | – | – |
| CC1(C)CC2C(O)C3=C(CC(C)(O)C2C1)C(=O)OC3O (stereo not given) | inactive | – | – |
| FC(F)(F)c1cc(C(F)(F)F)c2ccc3nc(-c4nnco4)cn3c2n1 | inactive | – | – |
